# Data from PubChem BioAssay.
# “And” between values parts separate entries of the source, which are not always exact repeats. Equal entries are not always repeated. Inconclusive results are not listed. The source made the active and inactive calls.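 The calls were made as follows, unless noted: active = mean z-score across replicates of 1.96 or higher in either the MELAS or the Rieske mutant cell line; inactive = the rest.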
# Legend:
# [1] = stimulators of nuclear beta-catenin in C2C12, primary screen, imaging, WNT3A-conditioned medium, mouse C2C12, NPC library (AID 1117326; in the data active = nuclear beta-catenin stimulation mostly above about 4.2%, no sharp cut-off; inactive = mostly below about 10%); conditions: stronger effect = higher value
# [2] = stimulators of insulin release from INS-1E, primary screen, cell-based, 5 mM glucose, NPC library (AID 1117329;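 active = compound raises insulin release from rat beta cells at 5 mM glucose, no numeric limit stated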); conditions: rat INS-1E insulin secretion, at 10 µM, stronger effect = higher value
# [3] = growth inhibition of GSK3B-pretreated HCT116 cells – cell-based, CellTiter-Glo, 0.2 to 20 µM (AID 1117336;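 active = compounds lowering colon cancer cell viability after pretreatment blocking the GSK3B kinase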); conditions: HCT116 viability after GSK3B inhibitor, at 20 µM, stronger effect = higher value
# [4] = inhibition of endothelial tube formation, primary screen, imaging, VEGF stimulated, CD31 staining, tube area, NPC library (AID 1117340;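 active = compound that reduces growth-factor-driven endothelial tube area in a mixed cell culture, no cutoff stated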); conditions: VEGF-stimulated ADSC/ECFC co-culture, at 10 µM, stronger effect = higher value
# [5] = glucagon-like peptide 1 release enhancers, primary assay, NCI-H716 cell line, NPC library (AID 1117341;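 active = compound raises GLP1 secretion from the human gut endocrine cells, with no numeric limit stated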); conditions: NCI-H716 cells, at 10 µM, stronger effect = higher value
# [6] = HCT116 colon cancer cell growth inhibition, primary screen, CellTiter-Glo luminescence, NPC library (AID 1117342;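 active = compounds that lower survival of HCT116 colon cancer cells in the luminescence readout, no numeric limit stated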); conditions: at 20 µM (top of the series)
# [7] = CellTiter-Glo luminescent readout of SW480 viability loss, NPC library primary (AID 1117343;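 active = compounds that lower viability of the colon cancer cells in the luminescence readout, with no numeric limit stated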); conditions: CellTiter-Glo luminescence; at 20 µM (top of the series) unless noted
# [8] = decreased DLD-1 cellular survival, CellTiter-Glo luminescent readout, NPC compound collection, primary HTS (AID 1117346;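 active = compounds that lower survival of DLD-1 colon cancer cells in the luminescence readout, no cutoff given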); conditions: DLD-1 viability, CellTiter-Glo luminescence; at 20 µM (top of the series)
# [9] = sensitizers of A549 cells to miR-34 induction, primary screen, imaging, A549 dox-inducible miR-34, nuclei and caspase counts (AID 1347080;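 active = compounds whose cell count with miR-34 switched on is under 0.7 times the count with it off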); conditions: A549 miR-34 inducible, Hoechst nuclei count, 48 h
# [10] = survival rescue of mitochondrial mutant cells in low glucose, primary screen, MELAS cybrids, Rieske KO mouse fibroblasts, CellTiter-Glo (AID 1508586);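 also: z relative to plate mean and SD of compound and empty wells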
# [11] = viability rescue of complex I mutant cybrids, primary screen, cell-based, galactose medium, ATP luminescence (AID 1645843;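 active = z-score of at least 1.8 in each of two replicates, scored against plate mean and spread of sample wells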;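 also: positive z means more ATP and so rescue of galactose-driven cybrid death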); conditions: complex I mutant cybrid cells, 72 h, stronger effect = higher value
# [12] = liver-stage malaria parasite growth inhibition, primary screen, cell-based, HepG2, luciferase luminescence, HepG2 viability (AID 624349; in the data active = parasite load remaining mostly below about 12%, no sharp cut-off; inactive = mostly above about 10%;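 also: 100% = mean of DMSO negative control wells on the same plate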); conditions: P. berghei liver stage in HepG2, luciferase luminescence, concentration not given here; parasite load remaining: stronger effect = lower value; viability: measured here: HepG2 viability without parasites
# [13] = biological target: NAD(+) hydrolase SARM1 (Homo sapiens) (UniProt Q6SZW1); test: SARM1 TIR NADase inhibitors, cell lysate, NAD-Glo luminescence (AID 1508614;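 active = compound whose remaining NAD level is above about 45 nM, limit read from the data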;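 also: higher remaining NAD means stronger inhibition of SARM1 NADase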); conditions: SAM-TIR HEK293T lysate NADase, at 1 µM, stronger effect = higher value
# NAD(+) hydrolase SARM1 (Homo sapiens), sequence (Q6SZW1 whole entry, looked up): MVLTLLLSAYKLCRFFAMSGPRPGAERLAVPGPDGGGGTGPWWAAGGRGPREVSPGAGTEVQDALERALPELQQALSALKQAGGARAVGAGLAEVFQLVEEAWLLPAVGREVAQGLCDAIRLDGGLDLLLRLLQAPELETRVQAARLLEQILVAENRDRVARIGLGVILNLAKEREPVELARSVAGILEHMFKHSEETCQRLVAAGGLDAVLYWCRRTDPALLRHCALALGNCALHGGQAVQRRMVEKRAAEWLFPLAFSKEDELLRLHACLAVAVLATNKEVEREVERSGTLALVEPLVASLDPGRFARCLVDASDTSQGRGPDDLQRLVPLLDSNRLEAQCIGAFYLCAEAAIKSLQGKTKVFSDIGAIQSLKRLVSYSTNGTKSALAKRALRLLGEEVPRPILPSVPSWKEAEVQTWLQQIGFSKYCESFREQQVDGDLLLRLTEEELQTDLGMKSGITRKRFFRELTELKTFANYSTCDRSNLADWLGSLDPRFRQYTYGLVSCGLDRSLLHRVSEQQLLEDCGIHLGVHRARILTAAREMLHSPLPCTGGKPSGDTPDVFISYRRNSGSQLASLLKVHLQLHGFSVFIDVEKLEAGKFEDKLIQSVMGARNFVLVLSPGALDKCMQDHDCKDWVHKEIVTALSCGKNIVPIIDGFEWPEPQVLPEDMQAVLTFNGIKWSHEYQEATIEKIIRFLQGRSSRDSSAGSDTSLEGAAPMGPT
# [14] = biological target: ATP-dependent translocase ABCB1 (Homo sapiens) (UniProt P08183); test: MDR1 (ABCB1) efflux transporter inhibition, cell-based (AID 377; in the data active = fluorescence slope change above about 50%); conditions: MDR1-expressing cells, fluorescent substrate accumulation slope; stronger effect = higher value; concentration not given here
# ATP-dependent translocase ABCB1 (Homo sapiens), sequence (P08183 whole entry, looked up, the tested form may be a part): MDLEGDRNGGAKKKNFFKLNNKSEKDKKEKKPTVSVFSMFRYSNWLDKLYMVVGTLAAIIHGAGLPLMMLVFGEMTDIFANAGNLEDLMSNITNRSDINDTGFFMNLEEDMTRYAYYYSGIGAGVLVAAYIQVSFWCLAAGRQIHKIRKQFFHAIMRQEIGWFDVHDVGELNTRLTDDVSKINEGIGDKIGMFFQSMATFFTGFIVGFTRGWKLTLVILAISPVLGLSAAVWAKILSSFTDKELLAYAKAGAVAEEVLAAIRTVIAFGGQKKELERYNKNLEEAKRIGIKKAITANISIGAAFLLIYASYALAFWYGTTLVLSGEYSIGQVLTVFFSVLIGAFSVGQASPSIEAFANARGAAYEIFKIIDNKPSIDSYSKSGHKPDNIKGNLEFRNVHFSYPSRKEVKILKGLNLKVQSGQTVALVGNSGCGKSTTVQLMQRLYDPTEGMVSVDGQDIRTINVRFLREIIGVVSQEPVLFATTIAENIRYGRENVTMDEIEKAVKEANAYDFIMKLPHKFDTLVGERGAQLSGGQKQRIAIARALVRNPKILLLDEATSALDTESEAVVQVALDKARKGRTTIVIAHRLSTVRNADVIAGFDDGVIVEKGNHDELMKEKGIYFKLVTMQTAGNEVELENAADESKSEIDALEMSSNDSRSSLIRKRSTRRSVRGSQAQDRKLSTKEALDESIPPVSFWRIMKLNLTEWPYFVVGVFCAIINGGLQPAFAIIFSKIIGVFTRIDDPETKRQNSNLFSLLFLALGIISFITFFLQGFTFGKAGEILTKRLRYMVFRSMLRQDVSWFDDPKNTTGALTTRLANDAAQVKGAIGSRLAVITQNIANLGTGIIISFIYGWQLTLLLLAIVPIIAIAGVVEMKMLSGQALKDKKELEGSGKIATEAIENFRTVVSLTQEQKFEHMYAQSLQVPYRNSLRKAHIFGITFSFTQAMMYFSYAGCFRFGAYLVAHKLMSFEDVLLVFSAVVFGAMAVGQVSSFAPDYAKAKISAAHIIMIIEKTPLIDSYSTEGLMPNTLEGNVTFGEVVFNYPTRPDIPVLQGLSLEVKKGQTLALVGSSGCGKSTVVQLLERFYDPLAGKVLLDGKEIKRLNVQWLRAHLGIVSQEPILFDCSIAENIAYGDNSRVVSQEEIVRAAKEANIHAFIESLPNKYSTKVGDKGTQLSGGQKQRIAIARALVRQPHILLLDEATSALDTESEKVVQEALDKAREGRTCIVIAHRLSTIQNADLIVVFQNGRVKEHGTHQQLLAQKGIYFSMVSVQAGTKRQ
# [15] = biological target: Mitogen-activated protein kinase 7 (Homo sapiens) (UniProt Q13164); test: ERK5 transactivation activators in reporter cells, primary screen, cell-based, HTS (AID 1508626;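 active = luciferase signal above three times the same-plate solvent-only control wells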;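 also: luciferase driven by Gal4-ERK5 fusion binding five Gal4 sites before minimal TATA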); conditions: HeLa Gal4-ERK5 transactivation, 18 h, at 5 µM, stronger effect = higher value
# Mitogen-activated protein kinase 7 (Homo sapiens), sequence (Q13164 whole entry, looked up, the tested form may be a part): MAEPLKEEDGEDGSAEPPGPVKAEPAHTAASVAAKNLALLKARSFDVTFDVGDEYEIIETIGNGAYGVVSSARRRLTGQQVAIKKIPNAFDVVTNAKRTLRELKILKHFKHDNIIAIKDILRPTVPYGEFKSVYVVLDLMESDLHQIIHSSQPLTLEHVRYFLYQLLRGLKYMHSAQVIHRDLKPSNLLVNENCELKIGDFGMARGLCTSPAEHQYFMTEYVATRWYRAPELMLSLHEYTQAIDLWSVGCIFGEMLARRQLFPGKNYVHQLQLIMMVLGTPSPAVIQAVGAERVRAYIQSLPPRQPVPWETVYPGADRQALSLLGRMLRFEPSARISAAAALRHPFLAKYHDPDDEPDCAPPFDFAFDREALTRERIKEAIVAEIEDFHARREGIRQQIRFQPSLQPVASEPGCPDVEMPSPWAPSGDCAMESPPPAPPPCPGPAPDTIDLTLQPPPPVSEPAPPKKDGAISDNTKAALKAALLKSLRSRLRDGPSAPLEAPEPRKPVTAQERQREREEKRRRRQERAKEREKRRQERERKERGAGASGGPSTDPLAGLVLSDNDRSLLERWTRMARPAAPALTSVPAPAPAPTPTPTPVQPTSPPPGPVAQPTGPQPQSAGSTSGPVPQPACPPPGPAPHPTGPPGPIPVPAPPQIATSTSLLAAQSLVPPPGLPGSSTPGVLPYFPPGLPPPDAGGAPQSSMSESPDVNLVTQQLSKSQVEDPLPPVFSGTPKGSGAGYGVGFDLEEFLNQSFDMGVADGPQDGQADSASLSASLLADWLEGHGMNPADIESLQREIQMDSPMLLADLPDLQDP
# [16] = hESC survival regulators, cell-based (AID 493140; call rule not given here;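 also: cells exposed to compounds for four days before counting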); conditions: human embryonic stem cell survival screen; stronger effect = higher value
# [17] = stronger effect = lower value, cell number ratio, induced over uninduced
# [18] = measured here: relative caspase fold change +Dox/-Dox
# [19] = measured here: total cells with miR-34 induction, stronger effect = lower value
# [20] = measured here: total cells without miR-34 induction
# [21] = MELAS cybrid survival, CellTiter-Glo 48 h, stronger effect = higher value
# [22] = Rieske KO mouse fibroblast survival, CellTiter-Glo 72 h
compound,measurement,setting,value
O=c1[nH]c(=O)c2[nH]c(=O)[nH]c2[nH]1,nuclear beta-catenin stimulation,[1]; at 10 µM,-2.4% (inactive)
same,nuclear beta-catenin stimulation,"[1]; stimulation, at 2 µM",-1.6%
same,insulin secretion stimulation,[2],-0.2% (inactive)
same,viability decrease,[3],-5.9% (inactive)
same,tube area decrease,[4],8.1% (inactive)
same,GLP1 secretion stimulation,[5],-2.2% (inactive)
same,inhibition of viability,[6],-5.8% (inactive)
same,viability decrease (inhibition),[7],-9.2% (inactive)
same,viability decrease (inhibition),[8],9.1% (inactive)
same,fold change,[9]; [17],0.877 (inactive)
same,fold change,[9]; [18],0.666
same,cell count,[9]; [19],8320
same,cell count,[9]; [20],9490
same,z-score,[10]; [21],0.618 (inactive)
same,z-score,[10]; [22],0.253
same,z-score,[11],0.705 (inactive)
CCCCN1C[C@H](O)[C@@H](O)[C@H](O)[C@H]1CO,parasite load remaining,[12],45.7% (inactive)
same,viability,[12],77.5%
same,nuclear beta-catenin stimulation,[1]; at 10 µM,2.8% (inactive)
same,nuclear beta-catenin stimulation,"[1]; stimulation, at 2 µM",0.2%
same,insulin secretion stimulation,[2],-1.2% (inactive)
same,viability decrease,[3],-13.2% (inactive)
same,tube area decrease,[4],8.1% (inactive)
same,GLP1 secretion stimulation,[5],-0.1% (inactive)
same,inhibition of viability,[6],-0.5% (inactive)
same,viability decrease (inhibition),[7],23.4% (inactive)
same,viability decrease (inhibition),[8],3.5% (inactive)
same,fold change,[9]; [17],0.88 (inactive)
same,fold change,[9]; [18],0.958
same,cell count,[9]; [19],9280
same,cell count,[9]; [20],10500
same,z-score,[10]; [21],0.308 (inactive)
same,z-score,[10]; [22],-0.247
same,z-score,[11],0.145 (inactive)
COc1nccnc1NS(=O)(=O)c1ccc(N)cc1,nuclear beta-catenin stimulation,[1]; at 10 µM,1.5% (inactive)
same,nuclear beta-catenin stimulation,"[1]; stimulation, at 2 µM",3.9%
same,insulin secretion stimulation,[2],1.7% (inactive)
same,viability decrease,[3],3.6% (inactive)
same,tube area decrease,[4],2.9% (inactive)
same,GLP1 secretion stimulation,[5],2.7% (inactive)
same,inhibition of viability,[6],6.8% (inactive)
same,viability decrease (inhibition),[7],-1.3% (inactive)
same,viability decrease (inhibition),[8],-5.6% (inactive)
same,fold change,[9]; [17],0.87 (inactive)
same,fold change,[9]; [18],0.163
same,cell count,[9]; [19],9240
same,cell count,[9]; [20],10600
same,z-score,[10]; [21],0.483 (inactive)
same,z-score,[10]; [22],-0.166
same,z-score,[11],-0.33 (inactive)
COc1ccccc1O,parasite load remaining,[12],50.2% (inactive)
same,viability,[12],93.5%
same,nuclear beta-catenin stimulation,[1]; at 10 µM,-1.7% (inactive)
same,nuclear beta-catenin stimulation,"[1]; stimulation, at 2 µM",2.4%
same,insulin secretion stimulation,[2],2.9% (inactive)
same,viability decrease,[3],-10.4% (inactive)
same,tube area decrease,[4],-0.8% (inactive)
same,GLP1 secretion stimulation,[5],-3.6% (inactive)
same,inhibition of viability,[6],3% (inactive)
same,viability decrease (inhibition),[7],1.3% (inactive)
same,viability decrease (inhibition),[8],-5.1% (inactive)
same,fold change,[9]; [17],0.954 (inactive)
same,fold change,[9]; [18],1.02
same,cell count,[9]; [19],10200
same,cell count,[9]; [20],10700
same,z-score,[10]; [21],0.215 (inactive) and 0.0947 (inactive)
same,z-score,[10]; [22],-0.0355 and -0.379
same,remaining NAD,[13],10 nM (inactive)
same,z-score,[11],0.615 (inactive)
O=C(O)Cc1cccc2ccccc12,nuclear beta-catenin stimulation,[1]; at 10 µM,-0.7% (inactive)
same,nuclear beta-catenin stimulation,"[1]; stimulation, at 2 µM",0.6%
same,insulin secretion stimulation,[2],-1.5% (inactive)
same,viability decrease,[3],-6.45% (inactive)
same,tube area decrease,[4],0% (inactive)
same,GLP1 secretion stimulation,[5],1.9% (inactive)
same,inhibition of viability,[6],12.9% (inactive)
same,viability decrease (inhibition),[7],39.8% (inactive)
same,viability decrease (inhibition),[8],-0.4% (inactive)
same,fold change,[9]; [17],0.971 (inactive)
same,fold change,[9]; [18],1.32
same,cell count,[9]; [19],8040
same,cell count,[9]; [20],8280
same,z-score,[10]; [21],0.391 (inactive)
same,z-score,[10]; [22],-0.24
same,z-score,[11],0.46 (inactive)
C#CC1(O)CC[C@H]2[C@@H]3CCC4=CCCC[C@@H]4[C@H]3CC[C@@]21C (some centres not stated),fluorescence slope change,[14],88.5% (active)
same,parasite load remaining,[12],25.2% (inactive) and 119% (inactive)
same,viability,[12],48.4% and 91.7%
same,nuclear beta-catenin stimulation,[1]; at 10 µM,0.9% (inactive)
same,nuclear beta-catenin stimulation,"[1]; stimulation, at 2 µM",0.1%
same,insulin secretion stimulation,[2],16.9% (inactive)
same,viability decrease,[3],110% (active)
same,tube area decrease,[4],14.7% (inactive)
same,GLP1 secretion stimulation,[5],20.3% (active)
same,inhibition of viability,[6],113% (active)
same,viability decrease (inhibition),[7],132% (active)
same,viability decrease (inhibition),[8],102% (active)
same,fold change,[9]; [17],0.949 (inactive)
same,fold change,[9]; [18],1.31
same,cell count,[9]; [19],8290
same,cell count,[9]; [20],8740
same,z-score,[10]; [21],0.595 (inactive)
same,z-score,[10]; [22],0.485
same,luciferase signal,[15],80 AU (inactive)
CN1CCN(C2=Nc3ccccc3Sc3ccc(Cl)cc32)CC1,parasite load remaining,[12],45.5% (inactive)
same,viability,[12],130%
same,nuclear beta-catenin stimulation,[1]; at 10 µM,-0.4% (inactive)
same,nuclear beta-catenin stimulation,"[1]; stimulation, at 2 µM",-0.2%
same,insulin secretion stimulation,[2],16.1% (inactive)
same,viability decrease,[3],83.3% (active)
same,tube area decrease,[4],39.2% (inactive)
same,GLP1 secretion stimulation,[5],19% (inactive)
same,inhibition of viability,[6],79.7% (active)
same,viability decrease (inhibition),[7],116% (active)
same,viability decrease (inhibition),[8],72.4% (active)
same,fold change,[9]; [17],0.882 (inactive)
same,fold change,[9]; [18],1.18
same,cell count,[9]; [19],8380
same,cell count,[9]; [20],9490
same,z-score,[10]; [21],-0.876 (inactive)
same,z-score,[10]; [22],0.707
same,z-score,[11],-0.54 (inactive)
CC(=O)OCC(=O)[C@@]1(OC(C)=O)[C@@H](C)C[C@H]2[C@@H]3C[C@H](F)C4=CC(=O)C=C[C@]4(C)[C@@]3(F)[C@@H](O)C[C@@]21C,survival,[16],6.42 (inactive)
same,parasite load remaining,[12],91.6% (inactive) and 91.1% (inactive)
same,viability,[12],118% and 76.3%
same,nuclear beta-catenin stimulation,[1]; at 10 µM,2.1% (inactive)
same,nuclear beta-catenin stimulation,"[1]; stimulation, at 2 µM",0.9%
same,insulin secretion stimulation,[2],15.2% (inactive)
same,viability decrease,[3],4% (inactive)
same,tube area decrease,[4],-8.8% (inactive)
same,GLP1 secretion stimulation,[5],1.7% (inactive)
same,inhibition of viability,[6],17.6% (inactive)
same,viability decrease (inhibition),[7],16.6% (inactive)
same,viability decrease (inhibition),[8],7.1% (inactive)
same,fold change,[9]; [17],0.811 (inactive)
same,fold change,[9]; [18],1.36
same,cell count,[9]; [19],7160
same,cell count,[9]; [20],8820
same,z-score,[10]; [21],-0.532 (inactive)
same,z-score,[10]; [22],-0.0519
same,remaining NAD,[13],10 nM (inactive)
CCCCCCCCCCCCCCCCO,nuclear beta-catenin stimulation,[1]; at 10 µM,-0.4% (inactive)
same,nuclear beta-catenin stimulation,"[1]; stimulation, at 2 µM",0.7%
same,insulin secretion stimulation,[2],-0.5% (inactive)
same,viability decrease,[3],-1.35% (inactive)
same,tube area decrease,[4],-0.9% (inactive)
same,GLP1 secretion stimulation,[5],-3.8% (inactive)
same,inhibition of viability,[6],-2.3% (inactive)
same,viability decrease (inhibition),[7],21.5% (inactive)
same,viability decrease (inhibition),[8],5.6% (inactive)
same,fold change,[9]; [17],0.9 (inactive)
same,fold change,[9]; [18],0.439
same,cell count,[9]; [19],8310
same,cell count,[9]; [20],9230
same,z-score,[10]; [21],-0.285 (inactive)
same,z-score,[10]; [22],-0.121
O=P(O)(O)OC(CO)CO,nuclear beta-catenin stimulation,[1]; at 10 µM,0.1% (inactive)
same,nuclear beta-catenin stimulation,"[1]; stimulation, at 2 µM",0.7%
same,insulin secretion stimulation,[2],1.2% (inactive)
same,viability decrease,[3],3.9% (inactive)
same,tube area decrease,[4],14.1% (inactive)
same,GLP1 secretion stimulation,[5],-1.6% (inactive)
same,inhibition of viability,[6],-0.7% (inactive)
same,viability decrease (inhibition),[7],-2% (inactive)
same,viability decrease (inhibition),[8],-3.3% (inactive)
same,fold change,[9]; [17],0.854 (inactive)
same,fold change,[9]; [18],0.424
same,cell count,[9]; [19],8550
same,cell count,[9]; [20],10000
same,z-score,[10]; [21],0.561 (inactive)
same,z-score,[10]; [22],-0.261
same,z-score,[11],0.385 (inactive)
